# High-throughput results from PubChem.
# Most compounds without a hit are left out; they make up all but 2.9% or so of the library.
# EPAC1 ag val: Validation qHTS for agonist of cAMP-regulated guanine nucleotide exchange factor 3 (EPAC1) | EPAC1 Rap1b BODIPY-GDP exchange, fluorescence | AID 1645883, 2021 | actives 1% (n = 16,000) | Potency, µM, for inactives: max response, positive = active, usual class: activators; further: nearly all actives have a fitted effect of over 70% in size
# EPAC2 antag: Validation qHTS for antagonist of cAMP-regulated guanine nucleotide exchange factor 4 (EPAC2); actives 1.7% (n = 16,000); EPAC2 Rap1B BODIPY-GDP exchange, fluorescence; Potency, µM (doses to about 112 µM), for the others: at the top dose activity, negative = inhibition, hits mostly inhibitors; Rap guanine nucleotide exchange factor 4 (Homo sapiens), Q8WZA2; AID 1645886, 2021;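 further: 100% = activation by cAMP agonist control; nearly all actives have a fitted effect of over 40% in size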
# Target sequence (Q8WZA2 whole entry, looked up): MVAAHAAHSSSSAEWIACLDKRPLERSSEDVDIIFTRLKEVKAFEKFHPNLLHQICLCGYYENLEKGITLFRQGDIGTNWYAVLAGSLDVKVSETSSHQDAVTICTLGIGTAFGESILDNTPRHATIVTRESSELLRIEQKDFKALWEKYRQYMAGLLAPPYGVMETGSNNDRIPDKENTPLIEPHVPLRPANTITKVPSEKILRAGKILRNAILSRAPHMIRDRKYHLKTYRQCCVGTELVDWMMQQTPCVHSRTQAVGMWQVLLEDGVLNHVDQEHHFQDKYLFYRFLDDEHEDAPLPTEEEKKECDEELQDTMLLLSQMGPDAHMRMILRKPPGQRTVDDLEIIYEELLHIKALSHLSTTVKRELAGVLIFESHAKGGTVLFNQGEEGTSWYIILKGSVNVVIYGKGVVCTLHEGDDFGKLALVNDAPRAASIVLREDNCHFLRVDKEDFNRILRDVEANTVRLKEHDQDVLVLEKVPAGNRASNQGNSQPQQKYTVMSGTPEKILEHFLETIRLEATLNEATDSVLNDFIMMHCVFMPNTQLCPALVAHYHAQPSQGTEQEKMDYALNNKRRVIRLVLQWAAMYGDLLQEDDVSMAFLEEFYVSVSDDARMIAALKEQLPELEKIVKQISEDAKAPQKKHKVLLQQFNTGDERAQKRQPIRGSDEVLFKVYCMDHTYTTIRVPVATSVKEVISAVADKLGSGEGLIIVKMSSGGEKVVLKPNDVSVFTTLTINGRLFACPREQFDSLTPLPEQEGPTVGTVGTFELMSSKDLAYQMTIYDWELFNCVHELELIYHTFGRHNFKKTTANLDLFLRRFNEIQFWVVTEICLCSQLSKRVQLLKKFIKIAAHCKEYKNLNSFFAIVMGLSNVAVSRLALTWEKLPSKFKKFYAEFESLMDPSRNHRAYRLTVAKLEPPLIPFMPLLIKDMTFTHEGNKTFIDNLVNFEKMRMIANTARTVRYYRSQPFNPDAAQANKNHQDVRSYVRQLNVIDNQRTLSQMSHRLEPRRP
#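 Normalized against a 6.5 mM cAMP agonist control, compounds were tested on 100 nM EPAC2 exchanging Rap1B-bound BODIPY-GDP (250 nM) for 50 uM GDP. Fluorescence drop (ex 480, em 540 nm) was tracked at room temperature over 30 min at 5-min intervals.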
# * = called active by the depositor; i = inactive; ? = inconclusive; . = not tested or not shown; ! = repeats disagree; [ ] = another dose, or the depositor's remark. The call rests on the fitted dose curve; in most records, active means well fitted curve in the direction sought with a large enough effect; inconclusive means small, poorly fitted or top-dose-only effect, or another doubt; inactive means no such curve, though single readings can be large; an effect the other way counts as inactive or inconclusive. Unless noted, on the % scale 0 is the no-effect control and ±100 the full control effect; potency means the concentration at half of the fitted maximal effect.
SMILES,EPAC1 ag val,EPAC2 antag
c1ccc(-c2onc(-c3ccco3)c2-c2ccc3[nH]ccc3c2)cc1,112µM*,?
Cc1cc(-c2ccnc(-n3ncc(C(=O)NCC4COCCO4)c3C)n2)c(C)s1 (stereo not given),-10%,-9%
COc1ccccc1CC(=O)NCC1Cc2cc(F)cc(-c3cncnc3)c2O1 (stereo not given),3%,-20%
COc1ccccc1-n1cc(C(=O)NCCN2Cc3ccccc3OC(c3ccsc3)C2)cn1 (stereo not given),9%,?
O=c1c(-c2ccccc2)nc2cnc(N3CCOCC3)nc2n1-c1ccccc1,-31%,-17%
COc1cc2ccc(=O)oc2cc1O,100µM*!,-16%
CC1=C(CC(=O)O)c2cc(F)ccc2/C1=C\c1ccc(S(C)(=O)=O)cc1,9%,16%
COc1ccc2[nH]cc(CCNc3nc(-c4ccccc4OC)nc4ccccc34)c2c1,?,-21%
CCC[C@@]1(CCc2ccccc2)CC(O)=C([C@H](CC)c2cccc(NS(=O)(=O)c3ccc(C(F)(F)F)cn3)c2)C(=O)O1,23%,.
COC(=O)c1c(OCc2ccccn2)cc(=O)n2c1CCN(Cc1ccc3c(c1)CCCN3C)CC2,-11%,?
COC[C@H](c1ccc(C(F)(F)F)cc1)N1CCN(C2(C)CCN(C(=O)c3c(C)ncnc3C)CC2)C[C@H]1C,-33%,-1%
C=C1C[C@]23C[C@@]1(O)CC[C@H]2[C@@]12C=C[C@H](O)[C@@](C)(C(=O)O1)[C@H]2[C@@H]3C(=O)O,45µM*,-43%[56.6 µM]
NC(Cc1c[nH]c2ccccc12)C(=O)O (stereo not given),25%,-7%
O=C(NC(c1cccnc1)C(F)(F)F)c1cnn(-c2nccc(-c3cccs3)n2)c1C1CC1 (stereo not given),16%,-16%
COc1ccc2c(c1)-c1nc(-n3ncc(C(=O)N(C)CC4CCCN(C)C4)c3C)ncc1CC2 (stereo not given),-24%,13%
COc1ccccc1CNc1nc(-c2cccnc2)nc2ccccc12,89µM*,-22%
COC(=O)C1=C(C)NC(C)=C(C(=O)OCCCN2CCC(c3ccccc3)(c3ccccc3)CC2)[C@H]1c1cccc([N+](=O)[O-])c1,13%,?
CN(C)c1ncc2nc(-c3cccs3)c(=O)n(C[C@H]3CCCO3)c2n1,112µM*,36%
CCC(C)(C)C(=O)OC1CC(C)C=C2C=CC(C)C(CCC3CC(O)CC(=O)O3)C21 (stereo not given),6%,i
COc1ccc(-n2c(=O)c(-c3ccc(Cl)cc3)nc3cnc(N(C)C)nc32)cc1,100µM*,13%
COc1cc(CN2CCC3(CCC(CNC(=O)c4ccccc4)O3)CC2)cc(OC)c1 (stereo not given),-14%,5%
C=CC(C1=CC(=O)C(OC)=CC1=O)c1ccc(OC)cc1 (stereo not given),-18%,?
CCCC[C@@]1(C2CCCC2)Cc2cc(OCC(=O)O)c(Cl)c(Cl)c2C1=O,-6%,14µM*
COc1cc(CN2CCOc3ccc(CN4CCC(O)(c5cccnc5)CC4)cc3C2)cc(OC)c1,2%,-1%
COc1ccc(CNc2nc(-c3ccc4c(c3)OCO4)nc3ccccc23)c(OC)c1,112µM*,-15%
SMILES,EPAC1 ag val,EPAC2 antag
COCCn1c(=O)c(-c2cn(C)c3ccccc23)nc2cnc(N3CCOCC3)nc21,-20%,-10%
COc1ccc(C(=O)NCC2Cc3c(F)ccc(-c4nc(C)cnc4C)c3O2)cc1F (stereo not given),-8%,?
COc1ncc2ncc(=O)n(Cc3cccs3)c2n1,3%,-21%
COc1ccc(C(=O)N2CCC3(CCCN(Cc4cc(C(F)(F)F)cc(C(F)(F)F)c4)C3)CC2)cc1,-78%,35µM*
COC(=O)C1=C(C)NC(C)=C(C(=O)OC(C)C)C1c1cccc2nonc12 (stereo not given),-11%,50µM*!
COC(=O)Nc1nc2ccc(C(=O)c3cccs3)cc2[nH]1,-3%,79µM*!
O=C(C[n+]1cccc2cc(Cl)ccc21)c1ccc(I)cc1,7%,-10%
CCOC(=O)/C=C1\CN(Cc2ccc(OC)cc2)S(=O)(=O)c2ccc(C(F)(F)F)cc21,-50%,?
C=C[C@]1(C)C[C@@H](OC(=O)CSCCN(CC)CC)[C@]2(C)[C@H](C)CC[C@]3(CCC(=O)[C@H]32)[C@@H](C)[C@@H]1O,-26%,1%
COC(=O)c1ccc(CN2CCOc3ccc(CN4CCC(O)(c5cccnc5)CC4)cc3C2)cc1,0%,8%
N#C/C(=C\c1ccc(-c2cc(Cl)ccc2Cl)o1)C(=O)Nc1cccc2ncccc12,-8%,-4%
C[n+]1c2cc(N)ccc2cc2ccc(N)cc21 (tested in a mixture with another compound),25µM*,i
Cc1cc(C(=O)NCc2nnc3n2CCN(Cc2ccc4c(c2)Cc2ccccc2-4)CC3)c(C)o1,-15%,?
O=c1c(CCc2ccccc2)nc2cnc(N3CCOCC3)nc2n1Cc1cccs1,-1%,0%
COC(=O)C1=C(C)NC(C)=C([N+](=O)[O-])[C@H]1c1ccccc1C(F)(F)F,-15%,50µM*
COC(=O)c1cc(CNC(=O)c2ccc3ncccc3c2)cc(NC(=O)c2ccccc2Cl)c1,-18%,-10%
CN1CCN(c2ncc3nc(-c4cccs4)c(=O)n(CCc4ccccc4)c3n2)CC1,112µM*,46%
CO[C@H]1C[C@H](O[C@H]2[C@H](C)[C@@H](O[C@@H]3O[C@H](C)C[C@H](N(C)C)[C@H]3OC(C)=O)[C@@H](C)C[C@]3(CO3)C(=O)[C@H](C)[C@@H](OC(C)=O)[C@@H](C)[C@@H](C)OC(=O)[C@@H]2C)O[C@@H](C)[C@@H]1OC(C)=O,-16%,-24%[56.6 µM]
COc1cccc(C(=O)NCc2nc(-c3cccc(NC(=O)c4ccoc4C)c3)oc2C)c1OC,11%,-8%
CN=C(N)NC(=O)Nc1c(C)cccc1C,2%,16%
CC[N+](C)(C)c1ccc(/C=C/c2ccnc3ccccc23)cc1,-130%,45µM*
O=C1CCC[C@@H]2CC(N(Cc3cc4ccccc4s3)c3ccccc3)C[C@@H]3CCN1[C@H]23 (stereo not given in full),100µM*,-4%
CN(C)c1ccc(/C=C/N2C=CCc3c2ccc2ccccc32)cc1,-15%,?
Cc1nc2sccn2c(=O)c1CCN1CCC(=C(c2ccc(F)cc2)c2ccc(F)cc2)CC1,?,50µM*!
O=C(C[n+]1cccc2cc(Cl)ccc21)c1ccc(Br)cc1,112µM*,-26%
SMILES,EPAC1 ag val,EPAC2 antag
CCC(=O)O[C@@H]1CC(=O)O[C@H](C)C/C=C/C=C/[C@@H](O)[C@H](C)C[C@H](CC=O)[C@H](OC2O[C@H](C)[C@@H](O[C@H]3C[C@@](C)(O)[C@@H](OC(=O)CC)[C@H](C)O3)[C@H](N(C)C)[C@H]2O)[C@H]1OC (stereo not given in full),10%,36%[29.6 µM]
CC(/C=C/c1cccc(Oc2ccc(F)cc2)c1)N(O)C(N)=O (stereo not given),4%,79µM*
O=C(O)c1ccccc1Nc1ccccc1,-2%,-11%
Cc1ccc2[nH]nc(C(=O)N3CCOc4ccc(CN5CCc6sccc6C5)cc4C3)c2c1,-7%,-23%
O=c1cnc2cnc(Oc3cccc(Cl)c3)nc2n1Cc1ccc(F)cc1,8%,10µM*
COc1ccccc1N1CCN(c2nc(CNC(=O)c3ccccc3F)nc3ccccc23)CC1,7%,?
CC(C)(C)C1(O)CCN2CC3c4ccccc4CCc4cccc(c43)C2C1 (stereo not given),9%,-11%
